The text below walks through data of PubChem BioAssay (NCI).

Test systems include K-562 leukemia; MALME-3M melanoma; MDA-MB-231 breast; RXF 393 renal; SF-268 CNS; SF-295 CNS; SF-539 CNS; UACC-257 melanoma; M14 melanoma; HCT-15 colon; HT29 colon; SNB-75 CNS; SNB-19 CNS; U251 CNS; PC-3 prostate; SK-MEL-5 melanoma; UACC-62 melanoma; LOX IMVI melanoma; SK-MEL-28 melanoma; SK-MEL-2 melanoma.
Assay in all cases: NCI-60 one-dose screen, 48 h (100 = growth as untreated, 0 = no growth, -100 = all killed)
Common to all, as to conditions: 10 µM unless noted

This is part of a sample that, as a whole, favours compounds with a hit. Of some 83,000 tested, about 20% had one in any assay.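 Each cell line was grown in a 96-well plate and treated with one concentration of compound for 48 hours. Values below 10 were considered active.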 A number with no mark means an inactive call. Calls of active or inactive are those of the source.

On to `O=C1Nc2cc(Cl)ccc2/C1=C\c1ccc(OCc2ccc(Br)cc2F)cc1`, for which the growth was 3.55% (active) in the assay on K-562 leukemia; -66.9% (active) in the assay on MALME-3M melanoma; -2.27% (active) in the assay with MDA-MB-231 breast; -67.3% (active) in the assay on RXF 393 renal; -11.9% (active) in the assay on SF-268 CNS; -83.2% (active) with SF-295 CNS. Moreover, the growth in the assay with SF-539 CNS is -87.9% (active); in the assay on UACC-257 melanoma, 8.13% (active); in the assay on M14 melanoma, -43.9% (active); in the assay on HCT-15 colon, 6.12% (active); in the assay on HT29 colon, 0.627% (active); in the assay on SNB-75 CNS it was -72.8% (active). For the same molecule, the growth in the assay on SNB-19 CNS was -41.3% (active); in the assay with U251 CNS, -68.5% (active); in the assay with PC-3 prostate, -57.1% (active); with SK-MEL-5 melanoma, -12.1% (active); with UACC-62 melanoma, -74.3% (active); with LOX IMVI melanoma it was -92.8% (active). Further, the results for the growth in the assay on SK-MEL-28 melanoma and in the assay with SK-MEL-2 melanoma were -63% (active) and -42.8% (active), respectively.

With `[Cl][Ru].c1ccc(-c2cccc(-c3ccccn3)n2)nc1.c1ccc(-c2ccnc3c2ccc2c(-c4ccccc4)ccnc23)cc1`, the growth is 32.4% in the assay with K-562 leukemia; 2.72% (active) with MALME-3M melanoma; 32.3% in the assay on MDA-MB-231 breast; 48.4% with RXF 393 renal; 28.5% in the assay with SF-268 CNS; 95.7% in the assay on SF-295 CNS. Further, the growth was 15.3% in the assay with SF-539 CNS; 26.9% in the assay on UACC-257 melanoma; 71.1% in the assay on M14 melanoma; 90.4% in the assay on HCT-15 colon; 21% with HT29 colon; 1.93% (active) with SNB-75 CNS. The growth in the assay with SNB-19 CNS was 23.5%; in the assay on U251 CNS it was 31.7%; in the assay on PC-3 prostate, 23.6%; in the assay with SK-MEL-5 melanoma, 73.1%; in the assay with UACC-62 melanoma, 14.2%; with LOX IMVI melanoma, 37.4%. Moreover, the growth in the assay on SK-MEL-28 melanoma was 31.3%; in the assay on SK-MEL-2 melanoma, -36.9% (active).

Regarding `Clc1ccc2c(NCCCN3CCOCC3)c3oc4ccccc4c3nc2c1`, the growth with K-562 leukemia was 13.2%; in the assay on MALME-3M melanoma, 40.6%; in the assay on MDA-MB-231 breast, 33.8%; in the assay on RXF 393 renal, 29.1%; in the assay on SF-268 CNS, 48.6%; in the assay with SF-295 CNS, 31.3%. The growth with SF-539 CNS is 26.5%; with UACC-257 melanoma it was 87.4%; in the assay on M14 melanoma it was 42.7%; with HCT-15 colon it was 21.6%; in the assay on HT29 colon, 25.6%; in the assay on SNB-75 CNS it was 52.4%. Moreover, the growth was 54.1% in the assay with SNB-19 CNS; 34.5% with U251 CNS; 48.6% in the assay on PC-3 prostate; 79.7% with SK-MEL-5 melanoma; 66.6% in the assay with UACC-62 melanoma; 17.3% in the assay on LOX IMVI melanoma. In addition, the growth is 70.6% in the assay with SK-MEL-28 melanoma and 81.3% in the assay with SK-MEL-2 melanoma.

With `CC(=O)Nc1cc(F)cc(-c2ccc3[nH]cc(-c4ccccc4)c3n2)c1`, the growth in the assay with K-562 leukemia is 0.935% (active); in the assay on MALME-3M melanoma it was -14.3% (active); with MDA-MB-231 breast, -3.42% (active); in the assay on RXF 393 renal, -11.8% (active); with SF-268 CNS it was 41.3%; in the assay with SF-295 CNS, -42.9% (active). Also, the growth is -28.5% (active) in the assay with SF-539 CNS; -29.3% (active) in the assay with UACC-257 melanoma; -14.8% (active) with M14 melanoma; -60.8% (active) in the assay on HCT-15 colon; -49.6% (active) in the assay with HT29 colon; 111% in the assay on SNB-75 CNS. In addition, the growth was 12.9% in the assay on SNB-19 CNS; -2.16% (active) in the assay with U251 CNS; 20% in the assay with PC-3 prostate; 49% in the assay with SK-MEL-5 melanoma; -1.28% (active) with UACC-62 melanoma; -62.4% (active) with LOX IMVI melanoma. For the same molecule, the values for the growth in the assay with SK-MEL-28 melanoma and with SK-MEL-2 melanoma were -67.5% (active) and -17.5% (active), respectively.

Turning to `C/C(=C(/c1ccc(Cl)cc1)c1ccc(OCCN)cc1)c1ccc(C)cc1`, the growth is 90.8% in the assay with K-562 leukemia; 101% in the assay on MALME-3M melanoma; 94.4% in the assay on MDA-MB-231 breast; 112% in the assay with RXF 393 renal; 100% with SF-268 CNS; 98.7% in the assay on SF-295 CNS. Moreover, the growth in the assay on SF-539 CNS is 93.8%; with UACC-257 melanoma, 104%; with M14 melanoma, 102%; with HCT-15 colon, 101%; in the assay with HT29 colon it was 111%; with SNB-75 CNS, 94.6%. The growth with SNB-19 CNS is 92.6%; in the assay on U251 CNS, 101%; with PC-3 prostate, 94.6%; in the assay on SK-MEL-5 melanoma, 106%; in the assay with UACC-62 melanoma, 88.6%; in the assay with LOX IMVI melanoma, 105%. The growth in the assay on SK-MEL-28 melanoma is 99.6%; in the assay on SK-MEL-2 melanoma, 112%.

As for `CC(C)(O)c1cncc(-c2ccc3ncnc(N4CCc5cc(F)c(Cl)cc54)c3c2)c1`, the growth in the assay with K-562 leukemia is 33.6%; with MALME-3M melanoma, 16.1%; in the assay with MDA-MB-231 breast, 30.3%; in the assay with RXF 393 renal, -17% (active); in the assay with SF-268 CNS, 26.1%; in the assay on SF-295 CNS it was 7.56% (active). The growth is 4.86% (active) in the assay with SF-539 CNS; 42.8% with UACC-257 melanoma; 32.2% in the assay on M14 melanoma; 14.1% in the assay with HCT-15 colon; 20.8% in the assay with HT29 colon; -20% (active) in the assay with SNB-75 CNS. Besides, the growth with SNB-19 CNS is 25.2%; in the assay on U251 CNS it was 42.6%; in the assay with PC-3 prostate, 18.7%; in the assay on SK-MEL-5 melanoma it was 13.4%; in the assay on UACC-62 melanoma, 5.48% (active); in the assay with LOX IMVI melanoma it was 12.2%. Further, the growth is 24.8% in the assay on SK-MEL-28 melanoma and -1.1% (active) in the assay on SK-MEL-2 melanoma.

In the case of `O=C(CCN1C(=O)/C(=C/c2ccccc2F)SC1=S)N1CCOCC1`, the growth with K-562 leukemia was 32.2%; in the assay on MALME-3M melanoma it was 74.1%; with MDA-MB-231 breast it was 71%; in the assay with RXF 393 renal, 41.2%; in the assay on SF-268 CNS it was 101%; with SF-295 CNS, 97.8%. The growth was 87.8% in the assay on SF-539 CNS; 89.8% in the assay on UACC-257 melanoma; 80.5% with M14 melanoma; 45.5% in the assay on HCT-15 colon; 87.1% in the assay with HT29 colon; 94% in the assay on SNB-75 CNS. In addition, the growth in the assay on SNB-19 CNS was 99%; in the assay with U251 CNS, 94.4%; in the assay on PC-3 prostate, 108%; in the assay on SK-MEL-5 melanoma, 96.9%; in the assay on UACC-62 melanoma, 82.7%; with LOX IMVI melanoma, -34.1% (active). In the assay on SK-MEL-28 melanoma, the growth was 85.1%.
